Bioassay records deposited in PubChem by National Center for Advancing Translational Sciences (NCATS).
Sampled rows, rich in hits. Any-hit rate of the full collection: about 9.2%.
NPC1 prom act – activates the NPC1 promoter; Huh7 NPC1 promoter luciferase reporter, 24 h; 320,000 compounds, 2.4% hits; Potency, µM (highest dose often 9.22 µM), for the others: at the top dose activation, hits mostly activators; note: % of control where 0% means no effect; nearly all actives have a fitted effect of over 60% in size
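Compounds in DMSO were transferred onto Huh7 NPC1-luciferase reporter cells pre-incubated 2 h; after 24 h at 37 °C, Amplite reagent was dispensed and luminescence recorded 10 min later.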
FLuc counter – counter-screen for miR-21 project: firefly luciferase inhibitors or activators. AID 588342. 360,000 compounds, 6.9% hits. Potency, µM (top dose mostly 57.5 µM), inactives show at the top dose activity change, negative = inhibition, most hits filed as inhibitors. P08659. purified FLuc, Km substrates, luminescence inhibition;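 note: plate controls were vehicle for no effect and reference inhibitor for full effect; nearly all actives have a fitted effect of over 55% in size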
Target sequence (P08659 whole entry, looked up): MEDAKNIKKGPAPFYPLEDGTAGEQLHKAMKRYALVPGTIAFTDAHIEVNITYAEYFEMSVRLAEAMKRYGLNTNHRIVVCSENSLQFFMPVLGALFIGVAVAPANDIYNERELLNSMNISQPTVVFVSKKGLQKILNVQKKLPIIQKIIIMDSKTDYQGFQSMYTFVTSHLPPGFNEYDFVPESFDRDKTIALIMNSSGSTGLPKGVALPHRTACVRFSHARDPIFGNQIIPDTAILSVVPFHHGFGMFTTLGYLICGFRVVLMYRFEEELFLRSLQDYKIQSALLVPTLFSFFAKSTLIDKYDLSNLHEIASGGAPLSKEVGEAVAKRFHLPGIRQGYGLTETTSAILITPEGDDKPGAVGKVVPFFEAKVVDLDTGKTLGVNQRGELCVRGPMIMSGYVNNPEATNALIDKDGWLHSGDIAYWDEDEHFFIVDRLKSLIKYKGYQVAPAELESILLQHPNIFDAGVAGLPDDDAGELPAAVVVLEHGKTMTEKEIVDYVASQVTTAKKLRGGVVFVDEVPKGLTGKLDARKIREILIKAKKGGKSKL
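Biochemical qHTS of compounds, final roughly 60 µM downward over six points, against 10 nM purified firefly luciferase using Km concentrations of substrates (10 uM D-luciferin, 10 uM ATP) in Tris acetate pH 7.5 buffer; luminescence output.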
ELG1 repair inh – blocks ELG1-dependent DNA repair in HEK293T cells; 330,000 compounds, 2.3% hits; Potency, µM (top dose mostly 46.1 µM), for the others: top-dose activity change, negative = inhibition, actives largely listed as inhibitors; AID 504467; HEK293T ELG1-luciferase reporter, luminescence, 16 h; DNA damage induced by 5-fluorouridine; note: % is set by controls: 0 for no effect and ±100 for the full control effect; nearly all actives have a fitted effect of over 55% in size
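HEK293T cells expressing luciferase-tagged ELG1 (2,000/well) received 5-Fluorouridine plus compound or DMSO for 16 hr at 37 °C. Luciferase was read by ONE-Glo luminescence after 30 min at room temperature.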
ELG1 genotox – genotoxicity induction in ELG1-luciferase HEK293T cells; Potency, µM (top dose mostly 46 µM), for inactives: at the highest dose activity change, positive = activation, usual class: activators; HEK293T ELG1-luciferase reporter, luminescence, 16 h; 330,000 compounds, 1.3% hits; AID 504466; note: % of control where 0% means no effect; nearly all actives have a fitted effect of over 60% in size
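16 hr compound incubation (37 °C, 5% CO2) of HEK293T cells carrying luciferase-tagged ELG1; luciferase then measured by ONE-Glo luminescence after 30 min at RT.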
Rab9 prom act – activates the Rab9 promoter. Huh7 Rab9 promoter-luciferase reporter, luminescence, 24 h. Potency, µM (top dose mostly 9.22 µM), for inactives: top-dose activation, negative = inhibition, usual class: activators. 320,000 compounds, 2.8% hits. AID 485297; note: % of control where 0% means no effect; nearly all actives have a fitted effect of over 60% in size
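Luminescence from Amplite-detected luciferase (10 minutes, ambient) reports Rab9 promoter activation. Before that, stable Rab9-luciferase Huh7 cells (1500/well, reduced-serum OP-MEM I plus 10% FBS) were exposed to compound for 24 hours at 37C.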
SMN2 splice up – SMN2 splice variant enhancement | Potency, µM (doses to about 46.1 µM), inactives show at the top dose activity change, positive = activation, actives largely listed as activators | AID 1458 | HEK293 SMN2-luciferase splicing reporter, luminescence, 30-36 h | 210,000 compounds, 2.8% hits; note: % of control where 0% means no effect; nearly all actives have a fitted effect of over 55% in size
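HEK293 cells carry an SMN2 […]–luciferase reporter in which exon 7 inclusion puts luciferase in frame. Cells were plated 10-12 h before compound addition, then incubated 30-36 h at 37C. ONE-Glo luminescence was read; sodium butyrate at 4.5 mM final served as control.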
* hit, by the source's call; ? = inconclusive; . = no result given; [ ] = another dose, or the depositor's remark. Calls come from the whole dose curve; as a rule, active = well fitted curve in the direction sought with a large enough effect; inconclusive = small, poorly fitted or top-dose-only effect, or another doubt; inactive = no such curve, though single readings can be large; an effect the other way counts as inactive or inconclusive. Potency is the fitted concentration of half-maximal effect.

SMILES	NPC1 prom act	FLuc counter	ELG1 repair inh	ELG1 genotox	Rab9 prom act	SMN2 splice up
Cc1ccc(CNS(=O)(=O)c2c(C)nc3sc(C)cn3c2=O)cc1	.	-4%	.	.	.	.
CC(OC(=O)[C@@H](NC(=O)c1ccco1)C(C)C)C(=O)Nc1ncc(Cl)cc1Cl (stereo partly specified)	.	.	11%	-2%	.	.
O=C(CNC(=O)c1cccs1)c1ccc(Br)cc1	0.79µM*	9.5µM*	?	?	0.45µM*	.
N#Cc1c(NC(=O)c2ccncc2)sc2c1CCC2	14%	13µM*	34%	20%	18%	?
CCOc1cccc(C(=O)Nc2cccc(-c3nnc(-c4ccc(C)cc4)o3)c2)c1	-12%	0%	-3%	9%	-27%	-19%
CC1Cc2ccccc2N1CC(=O)NC(=O)NC1CCCCC1 (stereo unspecified)	1%	3%	3%	-6%	-4%	-14%
CN(Cc1ccccc1)C(=O)c1ccc(NC(=O)Cc2cccc(NC(=O)C3CCN(C(=O)C4CCC4)CC3)c2)cc1	1%	-21%	5.2µM*	2%	-2%	.
CCn1cc(/C=C/c2cc[n+](C)cc2)c2ccccc21	-42%	0%	2.9µM*	-8%	-43%	.
O=C(Cc1ccc(Cl)cc1)Nc1ccc(C(=O)N2CCCCC2)cc1	10%	27µM*	-7%	12%	-1%	.
CC(=O)N(C)c1ccc(N=Nc2c(C)[nH]n(-c3ccccc3)c2=O)cc1	0%	-15%	-1%	-7%	-10%	.
Cn1c(Cl)c(C(=O)Nc2ccc(Cl)cc2)c2ccccc21	?	6µM*	15%	3%	16%	20%
CCc1ccc(OCC(=O)O/N=C(\N)c2ccncc2)c(Br)c1	3.2µM*	7.6µM*	?	?	2µM*	.
CN(c1ccccc1)S(=O)(=O)c1cccc(NC(=O)c2ccc3ncsc3c2)c1	-7%	-4%	15µM*	-10%	-13%	.
Cc1nc(N2CCOCC2)c2c(C(=O)N3CCN(c4ccc(Cl)cc4)CC3)c(C)oc2n1	.	-6%	.	.	.	.
C#CCNC(=O)/C=C/c1ccc(C)cc1	3.2µM*	11µM*	?	?	4µM*	13µM*
O=C(NC(=S)NC1CCCCC1)c1ccccc1	?	15µM*	?	?	?	.
CCCn1nnc(NC(=O)c2cccc(OCC)c2)n1	?	17µM*	?	18µM*	?	18µM*
COc1ccc(NC(=O)COc2ccc(/C=N/O)cc2OC)cc1	?	21µM*	?	?	?	.
Cc1ccc(C(=O)Nc2ccc(N3CCN(S(C)(=O)=O)CC3)cc2)cc1	12%	0%	27%	8%	24%	6%
NC(=O)c1ccccc1OCC(=O)Nc1ccc2c(c1)OCCO2	?	8.5µM*	?	?	3.2µM*	.
CC(=O)NNc1ncnc2c1cnn2-c1ccc(C)c(C)c1	11%	?	?	?	20%	22%
COC(=O)c1cccc(NC(=O)c2cnoc2C)c1	18%	24µM*	?	9%	?	5%
Cn1c(CNC(=O)c2ccccc2F)nnc1SCCOc1ccccc1	0%	-2%	-11%	0%	-2%	4%
Cc1cccc(NC(=O)C(=O)NCCCc2ccccc2)c1	?	?	?	23%	?	10µM*
Cc1ccc2cc3cc(C(=O)NC4CC4)oc3nc2c1	4µM*	11µM*	?	?	2.5µM*	.
SMILES	NPC1 prom act	FLuc counter	ELG1 repair inh	ELG1 genotox	Rab9 prom act	SMN2 splice up
CCn1c(NCc2ccc(OC)c(OC)c2)nc2ccccc21	.	-6%	.	.	.	-39%
N#Cc1cc2cc3ccccc3nc2n2c(=O)c3ccccc3nc12	-10%	-15%	2%	-4%	-3%	-17%
CCN1CCN(c2ccc(NC(=O)c3cccc(N4CCCC4=O)c3)cc2)CC1	-1%	?	?	30%	3%	.
COc1ccccc1CNC(=O)COCc1cc(-c2cccs2)on1	.	-15%	.	.	.	.
O=C(CSc1n[nH]c(-c2ccccc2O)n1)N1CCOCC1	5%	19µM*	?	8%	27%	18%
Cc1nn(C(=O)c2cc3sccc3[nH]2)c(C)c1C	?	3µM*	?	16%	?	?
O=C(Nc1nc2c(s1)CN(Cc1ccccc1)CC2)C1CCCC1	15%	-19%	?	4%	?	20%
CCN1CCN(c2ccc(NC(=O)c3ccco3)cc2)CC1	?	27µM*	?	?	?	.
CC(=O)Nc1ccc2ccccc2c1	21%	?	?	?	15%	7%
COC(=O)c1cc(C)sc1NC(=O)CN1CCN(C(=O)C2CCCO2)CC1 (stereo unspecified)	-39%	0.85µM*	?	-20%	-43%	.
COc1cc(NC(=O)C(C)Oc2ccccc2)c(OC)cc1NC(=O)c1ccccc1 (stereo unspecified)	-7%	0%	15µM*	-27%	0%	.
COc1cccc(/C=C/C(=O)OCC(=O)Nc2ccc(Cl)c(S(=O)(=O)N(C)C)c2)c1	-1%	11µM*	16%	0%	-5%	-1%
COc1ccc(C2=NOC(C(=O)N3CCOCC3)C2)cc1OC (stereo unspecified)	15%	-1%	?	7%	16%	13%
COc1ccc(OC)c(/C=C/C(=O)N2CCCc3ccccc32)c1	-1%	-19%	?	26%	-2%	-43%
CC(C)Cn1c(-c2cc(Br)ccc2F)nc2c1c(=O)[nH]c(=O)n2CC(C)C	-2%	4%	?	13%	0%	.
CC(=O)Nc1ccc(/C=C/c2nc(-c3ccccc3O)n(-c3ccccc3)n2)cc1	.	0%	.	.	.	-16%
c1ccc(-c2nnnn2-c2ccccc2)cc1	0%	1%	4%	0%	3%	.
Fc1ccccc1-c1nc(-c2ccncc2)no1	1.8µM*	8.5µM*	?	?	1.8µM*	.
O=C1c2ccc(-c3ccc(Cl)c(C(F)(F)F)c3)cc2S(=O)(=O)c2cccc(C(=O)N3CCN(c4ccc(Cl)cn4)CC3)c21	.	.	?	1%	.	.
O=C(CSc1nc2ccccc2c(=O)n1-c1ccc(Cl)cc1)N/N=C/C=C/c1ccccc1[N+](=O)[O-]	1%	-1%	?	0%	-2%	-11%
Cc1ccc(-c2ccc(OCC(=O)N3CCOCC3)cc2)cc1	16%	19µM*	?	?	18%	-2%
COc1ccc(-c2c(=O)n(OCc3ccccc3[N+](=O)[O-])c3ccccc3[n+]2[O-])c(OC)c1	-2%	-1%	?	-6%	-5%	7%
COc1cc(/C=N/NC(=S)NCCc2ccccc2)cc(OC)c1OC	-1%	27µM*	?	4%	-3%	.
